According to PubChem BioAssay AID1159580 (chemical genetic matrix, 2015):
The whole screen tested about 5,500 compounds, of which about 2,000 (36%) were called active. Another 18% or so got no clear call; they are omitted. No stated cut-off is given here; in the data, active means normalized growth mostly below about 0.91 (no sharp cut-off); inconclusive means no clear call, values can overlap the other calls; inactive means mostly above about 0.92. The list shows a part of the results.

Test: chemical genetic growth profiling, strain panel (AID 1159580);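 further: tested at 20 µM; growth read once vehicle control cultures reached saturation at 30 °C; 1 = growth at the plate median or of vehicle wells; lower values mean less growth of the strain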
Settings: growth OD

Measured: normalized growth

N#CC1COc2ccccc2O1 (centres undefined)
inactive: S. cerevisiae deletion strains, locus YAL013W, strain DEP1, hits give low values 1.01 | S. cerevisiae deletion strains, locus YBR229C, strain ROT2, hits give low values 0.993 | S. cerevisiae deletion strains, locus YDL101C, strain DUN1, hits give low values 1.01 | S. cerevisiae deletion strains, locus YDR150W, strain NUM1, hits give low values 1.03 | S. cerevisiae deletion strains, locus YEL061C, strain CIN8, hits give low values 1.01 | S. cerevisiae deletion strains, locus YGR078C, strain PAC10, hits give low values 0.999 | S. cerevisiae deletion strains, locus YGR229C, strain SMI1, hits give low values 0.999 | S. cerevisiae deletion strains, locus YHR030C, strain SLT2, hits give low values 1.03 | S. cerevisiae deletion strains, locus YHR087W, strain rtc3, hits give low values 0.989 | S. cerevisiae deletion strains, locus YJR043C, strain POL32, hits give low values 1.03 | S. cerevisiae deletion strains, locus YJR075W, strain HOC1, hits give low values 0.973 | S. cerevisiae deletion strains, locus YKL190W, strain CNB1, hits give low values 1.02 | S. cerevisiae deletion strains, locus YLR039C, strain RIC1, hits give low values 1 | S. cerevisiae deletion strains, locus YLR058C, strain SHM2 (second series), hits give low values 0.994 | S. cerevisiae deletion strains, locus YLR085C, strain ARP6, hits give low values 1.01 | S. cerevisiae deletion strains, locus YLR262C, strain YPT6, hits give low values 0.997 | S. cerevisiae deletion strains, locus YML094W, strain GIM5, hits give low values 1.01 | S. cerevisiae deletion strains, locus YMR219W, strain ESC1, hits give low values 0.999 | S. cerevisiae deletion strains, locus YMR263W, strain SAP30, hits give low values 1.03 | S. cerevisiae deletion strains, locus YMR307W, strain GAS1, hits give low values 1.1 | S. cerevisiae deletion strains, locus YNL153C, strain GIM3, hits give low values 0.996 | S. cerevisiae deletion strains, locus YNL298W, strain CLA4 (second series), hits give low values 1.04 | S. cerevisiae deletion strains, locus YNL322C, strain KRE1, hits give low values 0.984 | S. cerevisiae deletion strains, locus YNR030W, strain Alg12, hits give low values 1.01 | S. cerevisiae deletion strains, locus YPL055C, strain LGE1, hits give low values 1.13 | S. cerevisiae deletion strains, locus YPL241C, strain CIN2, hits give low values 0.998 | S. cerevisiae deletion strains, locus YPR135W, strain CTF4, hits give low values 1.04 | S. cerevisiae strains, strain wild type, hits give low values 1.01

S=c1ccss1
active: S. cerevisiae deletion strains, locus YAL021C, strain ccr4, hits give low values 0.679 | S. cerevisiae deletion strains, locus YAL026C, strain drs2, hits give low values 0.779 | S. cerevisiae deletion strains, locus YBR231C, strain swc5, hits give low values 0.895 | S. cerevisiae deletion strains, locus YDR069C, strain doa4, hits give low values 0.835 | S. cerevisiae deletion strains, locus YDR137W, strain rgp1, hits give low values 0.805 | S. cerevisiae deletion strains, locus YFR010W, strain ubp6, hits give low values 0.839 | S. cerevisiae deletion strains, locus YGL253W, strain hxk2, hits give low values 0.818 | S. cerevisiae deletion strains, locus YHR013C, strain ard1, hits give low values 0.77 | S. cerevisiae deletion strains, locus YLR357W, strain rsc2, hits give low values 0.807 | S. cerevisiae deletion strains, locus YOR070C, strain gyp1, hits give low values 0.911 | S. cerevisiae deletion strains, locus YOR083W, strain WHI5, hits give low values 0.857 | S. cerevisiae deletion strains, locus YOR106W, strain vam3, hits give low values 0.646 | S. cerevisiae deletion strains, locus YOR270C, strain vph1, hits give low values 0.423 | S. cerevisiae deletion strains, locus YPL051W, strain arl3, hits give low values 0.904 | S. cerevisiae deletion strains, locus YPL078C, strain atp4, hits give low values 0.872
inactive: S. cerevisiae deletion strains, locus YAL030W, strain snc1, hits give low values 0.997 | S. cerevisiae deletion strains, locus YBL061C, strain skt5, hits give low values 0.989 | S. cerevisiae deletion strains, locus YBR009C, strain hhf1, hits give low values 0.915 | S. cerevisiae deletion strains, locus YBR023C, strain chs3, hits give low values 0.972 | S. cerevisiae deletion strains, locus YBR171W, strain sec66, hits give low values 0.994 | S. cerevisiae deletion strains, locus YBR279W, strain paf1, hits give low values 0.948 | S. cerevisiae deletion strains, locus YCL011C, strain gbp2, hits give low values 0.916 | S. cerevisiae deletion strains, locus YCL016C, strain dcc1, hits give low values 0.977 | S. cerevisiae deletion strains, locus YCL069W, strain vba3, hits give low values 1 | S. cerevisiae deletion strains, locus YCR088W, strain abp1, hits give low values 1 | S. cerevisiae deletion strains, locus YDL005C, strain med2, hits give low values 0.987 | S. cerevisiae deletion strains, locus YDL040C, strain nat1, hits give low values 0.985 | S. cerevisiae deletion strains, locus YDR001C, strain nth1, hits give low values 1 | S. cerevisiae deletion strains, locus YDR159W, strain sac3, hits give low values 1.06 | S. cerevisiae deletion strains, locus YDR195W, strain ref2 1.1 | S. cerevisiae deletion strains, locus YDR297W, strain sur2, hits give low values 0.993 | S. cerevisiae deletion strains, locus YDR334W, strain swr1, hits give low values 0.931 | S. cerevisiae deletion strains, locus YDR335W, strain msn5, hits give low values 0.992 | S. cerevisiae deletion strains, locus YDR392W, strain spt3, hits give low values 1.02 | S. cerevisiae deletion strains, locus YEL003W, strain gim4, hits give low values 1.01 | S. cerevisiae deletion strains, locus YEL037C, strain rad23, hits give low values 0.984 | S. cerevisiae deletion strains, locus YEL061C, strain CIN8 (second series), hits give low values 1.01 | S. cerevisiae deletion strains, locus YER015W, strain faa2, hits give low values 0.984 | S. cerevisiae deletion strains, locus YER016W, strain bim1, hits give low values 0.984 | S. cerevisiae deletion strains, locus YER111C, strain swi4, hits give low values 1.01 | S. cerevisiae deletion strains, locus YER155C, strain BEM2 (second series), hits give low values 0.979 | S. cerevisiae deletion strains, locus YGL167C, strain pmr1, hits give low values 1 | S. cerevisiae deletion strains, locus YGL173C, strain kem1, hits give low values 0.926 | S. cerevisiae deletion strains, locus YGL227W, strain vid30, hits give low values 1.01 | S. cerevisiae deletion strains, locus YGL240W, strain doc1, hits give low values 0.96 | S. cerevisiae deletion strains, locus YHR027C, strain rpn1, hits give low values 0.943 | S. cerevisiae deletion strains, locus YHR142W, strain chs7, hits give low values 0.94 | S. cerevisiae deletion strains, locus YJL092W, strain hpr5, hits give low values 0.991 | S. cerevisiae deletion strains, locus YJL095W, strain BCK1 (second series), hits give low values 0.99 | S. cerevisiae deletion strains, locus YJL115W, strain asf1, hits give low values 0.994 | S. cerevisiae deletion strains, locus YJL129C, strain trk1, hits give low values 0.927 | S. cerevisiae deletion strains, locus YJL154C, strain vps35, hits give low values 0.997 | S. cerevisiae deletion strains, locus YJL164C, strain tpk1, hits give low values 0.956 | S. cerevisiae deletion strains, locus YJL166W, strain qcr8, hits give low values 0.914 | S. cerevisiae deletion strains, locus YJL187C, strain SWE1, hits give low values 0.965 | S. cerevisiae deletion strains, locus YKL160W, strain elf1, hits give low values 0.947 | S. cerevisiae deletion strains, locus YKR026C, strain gcn3, hits give low values 0.993 | S. cerevisiae deletion strains, locus YKR091W, strain srl3, hits give low values 0.992 | S. cerevisiae deletion strains, locus YLL001W, strain dnm1, hits give low values 0.939 | S. cerevisiae deletion strains, locus YLL026W, hits give low values 0.967 | S. cerevisiae deletion strains, locus YLL041C, strain sdh2, hits give low values 1 | S. cerevisiae deletion strains, locus YLR027C, strain aat2, hits give low values 0.943 | S. cerevisiae deletion strains, locus YLR221C, strain rsa3, hits give low values 0.924 | S. cerevisiae deletion strains, locus YLR258W, strain gsy2, hits give low values 0.965 | S. cerevisiae deletion strains, locus YLR262C, strain YPT6 (second series), hits give low values 0.866 | S. cerevisiae deletion strains, locus YLR320W, strain mms22, hits give low values 0.939 | S. cerevisiae deletion strains, locus YLR342W, strain FKS1, hits give low values 0.973 | S. cerevisiae deletion strains, locus YLR370C, strain arc18, hits give low values 0.929 | S. cerevisiae deletion strains, locus YLR384C, strain iki3, hits give low values 0.996 | S. cerevisiae deletion strains, locus YML120C, strain ndi1, hits give low values 1.02 | S. cerevisiae deletion strains, locus YMR058W, strain fet3, hits give low values 0.962 | S. cerevisiae deletion strains, locus YMR125W, strain sto1, hits give low values 1.04 | S. cerevisiae deletion strains, locus YMR129W, hits give low values 0.984 | S. cerevisiae deletion strains, locus YMR205C, strain PFK2, hits give low values 0.935 | S. cerevisiae deletion strains, locus YMR231W, strain pep5, hits give low values 0.995 | S. cerevisiae deletion strains, locus YNL071W, strain lat1, hits give low values 0.922 | S. cerevisiae deletion strains, locus YNL209W, strain ssb2, hits give low values 0.981 | S. cerevisiae deletion strains, locus YNL248C, strain rpa49, hits give low values 1.01 | S. cerevisiae deletion strains, locus YNL322C, strain KRE1 (second series), hits give low values 0.99 | S. cerevisiae deletion strains, locus YNR049C, strain mso1, hits give low values 1 | S. cerevisiae deletion strains, locus YOR001W, strain rrp6, hits give low values 0.98 | S. cerevisiae deletion strains, locus YOR080W, strain dia2, hits give low values 1 | S. cerevisiae deletion strains, locus YOR265W, strain rbl2, hits give low values 0.992 | S. cerevisiae deletion strains, locus YOR290C, strain snf2, hits give low values 0.866 | S. cerevisiae deletion strains, locus YPL106C, strain sse1, hits give low values 0.958 | S. cerevisiae deletion strains, locus YPL240C, strain hsp82, hits give low values 0.986
